Screens deposited in PubChem BioAssay by National Center for Advancing Translational Sciences (NCATS).
HT1080-NT tox: qHTS for induction of synthetic lethality in tumor cells producing 2HG: qHTS for the HT-1080-NT fibrosarcoma cell line. AID 686970, 2013. HT-1080-NT fibrosarcoma viability, CellTiter-Glo ATP luminescence, 48 h. Potency, µM (series often up to 46.1 µM), for inactives: at the highest dose activity, negative = less viability, hits mostly cytotoxic. 360,000 tested, 1.6% active;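 also: NT is the 2HG producing partner of a matched IDH1 knockdown line; potency is read from the fitted curve at half-maximal effect; 0% = DMSO-treated cells and -100% = media-only wells without cells; nearly all actives have a fitted effect of over 55% in size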
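HT-1080-NT; 750 cells/well; 5% FBS RPMI; 48 h compound, 37 degrees C; CellTiter-Glo luminescence; curve fitting and curve-class assignment.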
HT1080 IDH1KD tx: qHTS for induction of synthetic lethality in tumor cells producing 2HG: qHTS for the HT-1080-IDH1KD cell line; 360,000 tested, 2% active; HT-1080 IDH1 knockdown viability, ATP luminescence, 48 h; AID 686971, 2013; Potency, µM (series often up to 46.1 µM), for inactives: at the highest dose activity, negative = toxicity, actives largely listed as cytotoxic;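 also: potency is read from the fitted curve at half-maximal effect; 0% = DMSO wells and -100% = cell-free medium wells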
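Luminescent ATP read-out (CellTiter-Glo, 10 min at room temperature) after 48 h compound exposure at 37 °C gave viability of IDH1-knockdown HT-1080 cells. Activity was normalised to DMSO and cell-free wells, then fitted as concentration-response curves.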
TDP1 cell noCPT: qHTS for Inhibitors of human tyrosyl-DNA phosphodiesterase 1 (TDP1): qHTS in cells in absence of CPT; AID 686978, 2013; 420,000 tested, 15% active; Potency, µM (highest dose often 46.2 µM), for the others: at the top dose activity change, negative = growth inhibition, usual class: inhibitors; DT40 Tdp1-/- hTDP1 cells, no CPT, ATP luminescence, 48 h; also: potency is read from the fitted curve at half-maximal effect; nearly all actives have a fitted effect of over 55% in size
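Cells were dispensed at 400 per well, compounds added by pin tool, plates incubated ≥48 hr at 37 °C, then CellTiter-Glo added for 30 min at room temperature before luminescence reading. Line: DT40 Tdp1-/- complemented with hTDP1; camptothecin omitted.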
IL-1B inflam inh: qHTS for Inhibitors of Inflammasome Signaling: IL-1-beta AlphaLISA Primary Screen; THP-1 LPS/ATP IL-1B secretion, AlphaLISA, 16 h; hits give low values; activity change, % at 57.5 µM; AID 743279, 2014; 360,000 tested, 4.7% active; in the data active = activity change below about -50%; inconclusive = mostly about -30% to -49%
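Secreted IL-1B measured by AlphaLISA bead assay after 16 h compound exposure of THP-1 cells; compounds (final up to 57.5 uM) added 1 h before LPS (250 ng/mL) and ATP (1.25 mM) stimulation; lower signal means less secretion.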
TDP1 cell CPT: qHTS for Inhibitors of human tyrosyl-DNA phosphodiesterase 1 (TDP1): qHTS in cells in presence of CPT; Potency, µM (top dose mostly 46.2 µM), for inactives: at the highest dose activity change, negative = growth inhibition, actives largely listed as inhibitors; chicken DT40 Tdp1-/-;hTDP1 cells + 20 nM CPT, ATP luminescence, 48 h; 420,000 tested, 12% active; also: potency is read from the fitted curve at half-maximal effect; nearly all actives have a fitted effect of over 55% in size
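Cell growth measured by CellTiter-Glo luminescence after a minimum 48 h, 37 C compound exposure with 20 nM CPT in Tdp1-knockout DT40 cells stably expressing hTDP1, seeded 400/well; qHTS titration format.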
The depositor's hits bear a star; ? = inconclusive; · = no result given. Only some compounds are listed: those with a hit (about 19% of all), similar ones and a draw of the others. Unless noted, calls follow the shape of the dose curve; as a rule, active = well fitted curve in the direction sought with a large enough effect; inconclusive = small, poorly fitted or top-dose-only effect, or another doubt; inactive = no such curve, though single readings can be large; an effect the other way counts as inactive or inconclusive. Unless noted, % is scaled to controls: 0 for no effect and ±100 for the full control effect.

SMILES	HT1080-NT tox	HT1080 IDH1KD tx	TDP1 cell noCPT	IL-1B inflam inh	TDP1 cell CPT
CSc1cccc(NC(=O)/C=C/c2ccc(Cl)cc2)c1	?	?	?	-72*	?
CCOC(=O)C1(CC2CCCCO2)CCN(S(=O)(=O)c2ccccc2)CC1 (centres undefined)	16%	-1%	?	9	?
COc1ccc(-c2nc(CN3CCCCC3c3nccn3C)c(C)o2)c(C)c1C (centres undefined)	?	?	?	-16	-7%
Cc1ccc(N2CCN(c3ncnc4onc(-c5ccc(F)cc5)c34)CC2)c(C)c1	·	·	-2%	·	0%
O=C(Nc1cc(S(=O)(=O)N2CCOCC2)ccc1N1CCCC1)c1ccccc1F	7%	13%	2%	-4	2%
Cc1ccc(NC(=O)c2cc(S(=O)(=O)N3CCc4ccccc43)ccc2F)cc1Cl	·	·	5.8µM*	·	4.1µM*
Cc1ccc(NC(=O)CN2C(=O)CCc3cc(S(=O)(=O)N4CCCCC4)ccc32)cc1C	·	·	21µM*	·	?
Cc1[nH]c2ccccc2c1C(=O)COC(=O)c1c(-c2ccccc2Cl)noc1C	-27%	-27%	?	?	?
CCCSc1nc2sc3c(c2c(=O)n1-c1ccc(C)c(Cl)c1)CCN(C(C)=O)C3	·	·	23µM*	·	23µM*
CCC(c1nnnn1C1CCCC1)N1CCN(Cc2ccccc2)CC1 (centres undefined)	-8%	-3%	-20%	-3	-6%
O=C1NC(=S)N/C1=C/c1ccc2c(c1)OCO2	5%	1%	5.8µM*	-25	?
Cc1cc(C)n2nc(C(=O)OCC(=O)Nc3cc(S(=O)(=O)N4CCOCC4)ccc3Cl)nc2n1	-3%	-3%	-1%	0	6%
COc1cc(NS(=O)(=O)c2ccc(OC)c(C)c2C)c(OC)cc1Cl	2.3µM*	2.3µM*	3.3µM*	-4	4.6µM*
COc1ccc(CNC(=O)C(=O)NCC(c2cccs2)S(=O)(=O)c2ccc(C)cc2)cc1 (centres undefined)	·	·	?	·	0%
O=C(NCCc1ccccn1)c1c(-c2ccccc2)sc2ccccc12	-4%	-1%	16µM*	0	?
O=c1[nH]c(SCC2CCCCO2)nc2ccccc12 (centres undefined)	-30%	-29%	-16%	-3	?
Cc1cccc(-c2cc(C(=O)NCc3ccccn3)c3ccccc3n2)c1	-4%	7%	13µM*	-23	16µM*
CCCS(=O)(=O)NC(=O)C1(C)CCN(C(=O)c2cccc(C(F)(F)F)c2)C1 (centres undefined)	27%	10%	-1%	11	?
O=C(Nc1ccccc1)Nc1cnccn1	7%	9%	16%	-28	-8%
COc1ccc(/C(C)=N/OCC(=O)N=Nc2c(O)[nH]c3ccc(Br)cc23)cc1	22%	?	18µM*	0	?
Cn1cccc1/C=C1/SC(=S)N(CC(=O)O)C1=O	-5%	2%	-10%	-19	0%
CCCCOc1cccc2c(=O)n(CC(=O)Nc3ccc4c(c3)OCCO4)ccc12	-7%	-22%	-27%	-13	-4%
C[C@@H]1CC=C[C@H]2[C@H]1C(=O)N(Cc1ccccc1)[C@H]2c1cccc([N+](=O)[O-])c1	-12%	-15%	23µM*	0	21µM*
O=C1CCCN2N=C(SCC(=O)Nc3cccc(F)c3)SC2=N1	?	-22%	13µM*	3	21µM*
O=C(Nc1ccon1)Nc1cccc(Cl)c1Cl	11%	1%	13%	19	-5%
SMILES	HT1080-NT tox	HT1080 IDH1KD tx	TDP1 cell noCPT	IL-1B inflam inh	TDP1 cell CPT
CCCCNC(=O)C(NC(=O)c1ccccc1)C(=O)c1ccccc1 (centres undefined)	9%	7%	-11%	19	-2%
COC(=O)Cc1ccc(OC2(C)CCN(Cc3ccccc3OC(F)F)C2)cc1 (centres undefined)	0%	0%	?	-54*	-13%
Cc1nc(C(Cl)(Cl)Cl)nc2[nH]ccc(=O)c12	-14%	?	16µM*	133	?
O=C(Nc1cccc(O)c1)c1cc(-c2ccco2)on1	0%	-2%	15µM*	-28	?
CCOC(=O)c1c(NC(=O)c2ccnn2C)sc(C)c1C	22%	23%	-19%	-5	7%
O=C(NCc1ccc(Cl)cc1)c1ccc(NC(=O)N2CC3CCCN3c3ccccc32)cc1 (centres undefined)	·	·	18µM*	·	16µM*
Cc1c(N=N/C(C(=O)Nc2ccccc2)=C(/O)c2ccccc2)c(=O)n(-c2ccccc2)n1C	2%	-3%	21µM*	-1	?
Cc1cccc(C)c1NC(=O)CNC(=O)C1CC(=O)N(Cc2ccccc2)C1 (centres undefined)	5%	15%	-11%	-3	-4%
CN(C)CCCN(C(=O)CCc1ccccc1)c1nc2ccc(Br)cc2s1	18µM*	?	23µM*	-102*	?
O=C(c1ccc(F)cc1F)N1CCN(c2n[nH]c(=O)[nH]c2=O)CC1	0%	-10%	11%	4	9%
Cc1nc(NC2CCCCC2)c2nnn(Cc3ccccc3Cl)c2n1	-8%	-3%	?	1	?
CCNc1nc(SCCOc2ccc(C)cc2)nc(N(C)C)n1	-18%	-28%	21µM*	41	16µM*
